The values below come from PubChem BioAssay (NCATS).

The structures appear in SMILES notation. Results filed as inconclusive are left out. Entries that show only a call come without a potency. Activity calls are given as the source filed them. Calls come from the whole dose curve; as a rule, active = well fitted inhibition curve with a large enough effect; inconclusive = small, poorly fitted or top-dose-only effect; inactive = no such curve, though single readings can be large or run the other way. Where a SMILES comes first, the peptide text is derived from it. The star is where a group is joined. βNA = c1ccc2cc(N*)ccc2c1; Cbz = O=C(OCc1ccccc1)*

The experiment in a line: P-glycoprotein substrates identified in KB-3-1 adenocarcinoma cell line, qHTS therapeutic library screen (AID 1346986). Note: nearly all actives have a fitted effect of over 60% in size. Conditions: KB-3-1 parental cells viability, CellTiter-Glo, 72 h; series mostly up to 44.5 µM. How it is done:
The ATP-binding cassette transporters P-glycoprotein (P-gp) is known to limit brain penetration of many chemotherapy drugs. […] We used the CellTiter-Glo viability assay to test library compounds against the parental KB-3-1 human cervical adenocarcinoma cell line and the colchicine-selected sub-line KB-8-5-11 that over-expresses P-gp. KB-8-5-11 cells were also tested in the presence of a P-gp inhibitor (tariquidar) to assess reversability of transporter-mediated resistance. Of the tested compounds, a total of 90 P-gp substrates were identified including 55 newly identified P-gp substrates. Substrates were confirmed using an orthogonal killing assay against HEK-293 cells transfected with P-gp. As exemplars, we confirmed that AT7159 (cyclin-dependent kinase inhibitor); AT9283, (Janus kinase 2/3 inhibitor); ispinesib (kinesin spindle protein inhibitor); gedatolisib (PKI-587, phosphoinositide 3-kinase/mammalian target of rampamycin inhibitor); GSK-690693 (AKT inhibitor); and KW-2478 (heat shock protein 90 inhibitor) were substrates , and direct ATPase stimulation was assessed. ABCG2 was also found to confer high levels of resistance to AT9283, GSK-690693 and gedatolisib, while ispinesib, AT7519 and KW-2478 were weaker substrates.
The HeLa derivative cell line, KB-3-1, and its colchicine-selected, P-gp-overexpressing subline, KB-8-5-11 were maintained in DMEM with 10% FCS and Pen/Strep with glutamine at 37 degree C in 5% CO2. For KB-8-5-11 cells, colchicine was added to the medium at a concentration of 100 ng/mL. HEK-293 cells transfected with empty vector (pcDNA) or vector containing human ABCB1 (MDR-19) or ABCG2 (R-5) have been described previously (Robey, Lin, Qiu, Chan & Bates, 2011) and were maintained in EMEM supplemented with 10% FCS, Pen/Strep and glutamine with 2 mg/ml G418 to select for the expression of the transporter. Cultures were confirmed to be free of mycoplasma infection using the MycoAlert Mycoplasma Detection Kit (Lonza, Walkersville, MD). For the screen, assay medium was identical to culture medium except for KB-8-5-11 where colchicine was excluded from the medium.
All cell lines were plated into 1536-well plates at 500 cells/well in 5 uL media. Compounds were then pinned in dose-response using a 1536-head pin tool (Kalypsis, San Diego, CA) and plates were incubated at 37 degree C in 5% CO2 for an additional 72 h. CellTiter-Glo reagent (Promega) was dispensed into the wells, incubated for 5 min and luminescence was read on a ViewLux instrument (Perkin-Elmer). Cytotoxic compounds were defined as those that yielded a curve class of -1.1, -1.2, -2.1, -2.2, -2.3, or -2.4, a maximum response of >50% and an AC50 of < 10 uM. Cherry-picked hits from screening analysis were tested with both the KB pair of cell lines, and the pcDNA (empty vector control) and MDR-19 (P-gp overexpressing) pair were tested, in the absence and presence of tariquidar.
On the technique in general: In qHTS, concentration-response curves come from the screen itself.
As for `O=C(O)CC1CCC(c2ccc(NC(=O)c3nnc(Nc4ccc(F)c(F)c4)o3)cc2)CC1` (stereo not given), the Potency entry is “inactive”.

For the molecule `COc1cc(C(=O)OCC2=CCC3C(C(=O)O)=COC(O[C@@H]4O[C@H](CO)[C@@H](O)[C@H](O)[C@H]4O)C23)ccc1O` (stereo not given in full), the Potency entry is “inactive”.

Turning to `CC1(C)[C@@H]2CC=C(CO[C@@H]3O[C@H](CO[C@@H]4OC[C@H](O)[C@H](O)[C@H]4O)[C@@H](O)[C@H](O)[C@H]3O)[C@H]1C2`, the Potency result is “inactive”.

Turning to `COc1cccc(Cn2ncc3c4sc(S(C)=O)cc4n(C)c3c2=O)c1` (stereo not given), the Potency entry is “inactive”.

Consider `CO[C@H]1c2cc(C(C)C)c(O)c(O)c2[C@@]23CCCC(C)(C)C2[C@@H]1OC3=O` (stereo not given in full), for which the Potency entry is “inactive”.

In the case of `O=C(O[C@H]1[C@H](Oc2ccc(O)cc2CO)O[C@H](CO)[C@@H](O)[C@@H]1O)c1ccccc1`, the Potency entry was “inactive”.

Consider `CC(C)C1NC(=O)CNC(=O)C2CCCN2C(=O)C(Cc2c[nH]c3ccccc23)NC(=O)CNC(=O)C(Cc2ccc(O)cc2)NC(=O)CNC1=O` (stereo not given) (cyclo(GVGYGWP); configuration not given here), for which the Potency result was “inactive”.

`O=C1C(Cl)=C(N2CCOCC2)C(=O)N1c1ccc(Cl)c(Cl)c1`: the Potency result is “inactive”.

As for `C#CCCCn1cc(-c2cccc3c2N[C@@H](C)CC(=O)N3)cn1`, the Potency result was “inactive”.

With `C[C@@H]1[C@H](O)[C@@H]2OC(=O)C3=C2[C@H](CCC3)[C@@]12C[C@@H](c1ccoc1)OC2=O`, the Potency entry is “inactive”.

`CC1(C)C=Cc2c(ccc3c2[N+]([O-])=C2C3(O)CC34NC(=O)C5(CCCN5C3=O)CC4C2(C)C)O1` (stereo not given): the Potency entry is “inactive”.

On to `OC[C@@]1(O)CO[C@@H](OC[C@H]2O[C@@H](OCc3ccccc3)[C@H](O)[C@@H](O)[C@@H]2O)[C@@H]1O`, for which the Potency result was “inactive”.

For `NC[C@H]1CCC[C@@H](CNC(=O)[C@@H](Cc2c[nH]c3ccccc23)NC(=O)N2CCC3(C=Cc4ccccc43)CC2)C1`, the Potency result is “inactive”.

With `C[C@@H]1CC2OC(=O)C3=C2C(CCC3O)[C@@]12C[C@@H](c1ccoc1)OC2=O` (stereo not given in full), the Potency entry is “inactive”.

Consider `COc1cc(O)cc(O[C@@H]2O[C@H](CO)[C@@H](O[C@@H]3OC[C@](O)(CO)[C@H]3O)[C@H](O)[C@H]2O)c1OC`, for which the Potency entry is “inactive”.

On to `CC(C)CC(=O)O[C@@H]1O[C@H](CO)[C@@H](O[C@H]2O[C@H](C)[C@@H](N[C@H]3C=C(CO)[C@@H](O[C@H]4O[C@H](CO)[C@@H](O[C@H]5O[C@H](CO)[C@@H](O[C@H]6O[C@H](CO)[C@@H](O)[C@H](O)[C@H]6O)[C@H](O)[C@H]5O)[C@H](O)[C@H]4O)[C@H](O)[C@H]3O)[C@H](O)[C@H]2O)[C@H](O)[C@H]1O`, for which the outcome is “inactive [at 9.29 µM]”.

Take `CC1CC(O)/C=C/C(O)/C=C\C(=O)O1` (stereo not given): the Potency entry is “inactive”.

Consider `CC(=O)OC1C(C)C2C(OC3OC(CO)C(O)C(O)C3O)OC=C(C(=O)O)C2C1OC(=O)c1ccccc1` (stereo not given), for which the Potency result is “inactive”.

In the case of `COc1ccc(/C=C/C(N)=O)cc1OC`, the Potency entry is “inactive”.

On to `O=C(O)c1ccc(NC(=O)[C@H](CC2CCCC2)n2cnc(C(F)(F)F)c2)nc1`, for which the Potency entry is “inactive”.

On to `CC[C@@H](Nc1c(Nc2cccc(C(=O)N(C)C)c2O)c(=O)c1=O)c1ccc(C)o1`, for which the Potency entry is “inactive”.

On to `CC(C)=CCC/C(C)=C/CO[C@@H]1O[C@H](CO[C@@H]2OC[C@](O)(CO)[C@H]2O)[C@@H](O)[C@H](O)[C@H]1O`, for which the Potency result was “inactive”.

As to `C[C@@H]1C[C@@H](O)[C@@]23CO[C@]2(CO)C[C@@H](O)CC3[C@@]12CC(c1ccoc1)OC2=O` (stereo not given in full), the Potency entry is “inactive”.

In the case of `CCOC(=O)CSc1nc2c(sc3ccccc32)c(=O)n1CCCN1CCCC1`, the Potency result is “inactive”.

Turning to `CC(C)CC(NC(=O)OCc1ccccc1)C(=O)NC(CC(C)C)C(=O)NC(CCC(=O)O)C(=O)Nc1ccc2ccccc2c1` (stereo not drawn) (Cbz-Leu-Leu-Glu-βNA; configuration not given here), the Potency entry is “inactive”.

`Nc1ncnc2c1C(=O)N(c1ccc(C3CCC(CC(=O)O)CC3)cc1)CCO2` (stereo not given): the Potency result was “inactive”.

With `COc1cc(CCCO)ccc1O[C@@H]1O[C@H](CO)[C@@H](O)[C@H](O)[C@H]1O`, the Potency result was “inactive”.

In the case of `COc1cc(C2CC(=O)Nc3c2cc(Br)c2ccccc32)cc(OC)c1OC` (stereo not given), the Potency entry is “inactive”.

Turning to `COc1cc(O[C@@H]2O[C@H](CO[C@H]3OC[C@](O)(CO)[C@H]3O)[C@@H](O)[C@H](O)[C@H]2O)cc(OC)c1O`, the Potency entry was “inactive”.

For the molecule `O=C(N[C@H](Cc1ccccc1)C(=O)O)c1sc2cc(F)ccc2c1Cl`, the Potency result was “inactive”.

Consider `CCNC(=O)OC1CCN(c2nncc3cc(OC)c(OC)cc23)CC1`, for which the Potency result was “inactive”.

Turning to `CC1(C)CC[C@]2(C(=O)O[C@@H]3O[C@H](CO[C@@H]4O[C@H](CO[C@@H]5O[C@H](CO)[C@H](O)[C@H](O)[C@H]5O)[C@@H](O)[C@H](O)[C@H]4O)[C@@H](O)[C@H](O[C@@H]4O[C@H](CO)[C@@H](O)[C@H](O)[C@H]4O)[C@H]3O)[C@H](O)C[C@]3(C)C(=CCC4[C@@]5(C)CC[C@H](O[C@@H]6OC[C@@H](O)[C@H](O)[C@H]6O)[C@@](C)(C(=O)O)C5CC[C@]43C)[C@@H]2C1` (stereo not given in full), the outcome was “inactive [at 9.29 µM]”.

Turning to `CCC(C)C(=O)O[C@H]1C[C@](C)(O)[C@]23OC(C)(C)[C@H](C[C@H](OC(=O)c4ccccc4)[C@]2(COC(C)=O)[C@H]1OC(=O)C(C)CC)[C@H]3OC(C)=O` (stereo not given in full), the Potency entry was “inactive”.

As for `CCc1nnc(NS(=O)(=O)c2ccc(NC(=S)NC(=O)/C=C/c3ccc(F)cc3)cc2)s1`, the Potency result is “inactive”.

Turning to `CCCC1=CC2=C(CO1)C(=O)C(C)(O)C(OC(=O)c1c(C)cc(OC)cc1O)C2` (stereo not given), the Potency entry is “inactive”.

Take `Cc1cccc(-c2nn3c(c2-c2ccnc4ccc(C(N)=O)cc24)CCC3)n1`: the Potency result was “inactive”.

Take `CC1=CC[C@@]2(C)CC[C@@](O)(C(C)C)[C@@H]2[C@@H](O)C1`: the Potency result was “inactive”.

For `C/C=C1/[C@H](O[C@@H]2O[C@H](CO)[C@@H](O)[C@H](O)[C@H]2O)OC=C2C(=O)O[C@@H]3C[C@@H](C(C)CO)[C@H](COC(=O)C[C@H]21)[C@H]3C` (stereo not given in full), the Potency entry is “inactive”.

Turning to `CC(=O)O[C@@H]1[C@@H](O)[C@H](C)O[C@@H](O[C@H]2[C@@H]3C=CO[C@@H](O[C@@H]4O[C@H](CO)[C@@H](O)[C@H](O)[C@H]4OC(C)=O)[C@@H]3[C@@]3(CO)O[C@@H]23)[C@@H]1OC(=O)/C=C/c1ccc(O)cc1`, the Potency result is “inactive”.

In the case of `COc1cccc(OC)c1-c1cc(C(=O)N[C@@H](CC(C)C)C(=O)O)nn1-c1ccnc2cc(Cl)ccc12`, the Potency result was “inactive”.
